Assay outcomes (PubChem)
M1 PAM: positive allosteric modulators of human M1 muscarinic receptor. P11229. CHO-K1 hM1, Fluo-8 calcium fluorescence, ACh EC20; 0% = ACh EC20, 100% = maximal ACh. activation, % at 3 µM. AID 588819. 0.088% of 360,000 active; in the data active = activation above about 19%, passing the limit was not always enough
Target sequence (P11229 whole entry, looked up): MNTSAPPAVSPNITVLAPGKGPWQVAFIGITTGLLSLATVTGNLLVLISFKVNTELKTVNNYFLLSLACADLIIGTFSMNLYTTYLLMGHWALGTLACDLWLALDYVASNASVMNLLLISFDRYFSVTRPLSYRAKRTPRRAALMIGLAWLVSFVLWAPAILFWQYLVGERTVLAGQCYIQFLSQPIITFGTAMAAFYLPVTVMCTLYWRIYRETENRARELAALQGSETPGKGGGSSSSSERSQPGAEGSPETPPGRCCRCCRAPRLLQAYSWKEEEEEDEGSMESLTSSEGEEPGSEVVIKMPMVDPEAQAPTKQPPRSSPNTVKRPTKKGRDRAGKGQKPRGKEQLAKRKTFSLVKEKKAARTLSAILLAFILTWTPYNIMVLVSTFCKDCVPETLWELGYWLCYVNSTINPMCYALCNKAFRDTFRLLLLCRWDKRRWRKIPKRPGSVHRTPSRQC
CHO-K1 Ca antag: M1 antagonist counterscreen hit in parental CHO-K1 cells; ATP-induced calcium, Fluo-8 fluorescence; inhibition, % at 3 µM; 0.6% of 360,000 active;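 active = inhibition above a per-plate cutoff, the plate's mean sample inhibition plus 3 SD, cut at about 24% in these data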;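 note: 0% = DMSO plus EC80 ATP and 100% = DMSO alone without ATP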
M1 ag parental: counter-screen for M1 agonists: effect in parental CHO-K1 cells; Fluo-8 calcium fluorescence; scaled to maximal ATP response, vehicle zero; activation, % at 3 µM; 0.48% of 360,000 active; AID 602248; in the data active = activation above about 15%;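 note: untransfected CHO-K1 host cells lacking M1 receptor as counterscreen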
M1 ag: activates human CHRM1 receptor; P11229; CHO-K1 hM1, Fluo-8 calcium fluorescence, agonist mode; 0% DMSO, 100% acetylcholine EC100; activation, % at 3 µM; 0.33% of 360,000 active;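 active = activation above the run's mean compound activation plus 3 SD, cut at about 16% in these data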;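 note: peak over basal fluorescence ratio within a 140 s kinetic read after compound addition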
CHRM1 antagonist: blocks human M1 muscarinic receptor; CHO-K1 hM1, Fluo-8 calcium fluorescence, ACh EC80 antagonist; inhibition, % at 3 µM; 1.3% of 360,000 active; AID 588852;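 active = percent inhibition above its own plate's cutoff, namely the mean of that plate's compound wells plus 3 SD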;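 note: peak over basal fluorescence ratio during 140 s after agonist addition; 0% = ACh EC80 plus DMSO and 100% = DMSO alone without agonist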
M1 PAM parental: counter-screen for M1 PAMs: effect in parental CHO-K1 cells; AID 602247; ATP EC20, Fluo-8 calcium fluorescence; 0% at ATP EC20, 100% at ATP max; 0.02% of 360,000 active; activation, % at 3 µM;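 active = activation above the run cutoff, the mean activation of all test compounds plus 3 SD, cut at about 40% in these data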;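 note: peak over basal fluorescence ratio in a 140 s read after ATP addition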
Active calls of the source: *; . = no result given. An excerpt weighted towards active compounds, which were near 2.3% of everything screened.

SMILES | M1 PAM | CHO-K1 Ca antag | M1 ag parental | M1 ag | CHRM1 antagonist | M1 PAM parental
COc1ccc(-n2nc(C(=O)NCC(=O)N3CCN(Cc4ccc5c(c4)OCO5)CC3)c3ccccc3c2=O)cc1OC | -18 | -14 | 3 | 1 | 41* | 7
Nc1[nH]n2c(=O)cc(-c3ccccc3)nc2c1N=Nc1ccccc1 | -1 | 21 | 0 | -4 | -1 | -10
FC(F)(F)C1=NNC(c2ccc3ccccc3c2)=NN1 | 4 | 0 | 0 | 0 | -13 | 13
CCOC(=O)C1CCCN(C(=O)CSc2ccc(NC(C)=O)cc2)C1 (stereo not drawn) | 10 | -13 | 1 | -3 | -21 | 16
CCOC(=O)CSc1ccc2nnc(-c3cccnc3)n2n1 | 4 | -2 | 0 | -1 | -6 | 5
CC(C(=O)NCc1ccco1)c1ccc([N+](=O)[O-])cc1 (stereo not drawn) | 11 | 25* | 0 | -5 | -3 | -13
Cc1ccc(-c2nn(-c3ccccc3)cc2C(=O)Nc2cccc(S(=O)(=O)NC3=NCCC3)c2)cc1 | 0 | 34* | 1 | -4 | 11 | -13
CCC(CO)Nc1ccn2nc(-c3cccs3)cc2n1 (stereo not drawn) | 0 | -4 | 1 | -1 | -5 | 9
CC(=O)N1CCc2cc(S(=O)(=O)NC3CCCc4ccccc43)ccc21 (stereo not drawn) | -10 | 34* | 5 | 3 | 23 | -8
COC(=O)c1ccc(-c2noc(CN3CCCCC3c3nccn3C)n2)cc1 (stereo not drawn) | -34 | 2 | 0 | -14 | 35* | -1
CCOC(=O)[C@]12CCC=C1N(CCC1=CCCCC1)C(=O)[C@H](CC(=O)NCCCCc1ccccc1)C2 | . | -3 | 0 | . | . | 3
Nc1c(C(=O)CSc2n[nH]c(-c3ccccc3Br)n2)c(=O)[nH]c(=O)n1C1CC1 | -6 | -6 | 1 | -4 | 11 | 7
CCOC(=O)C1(C)CCCN1C(=O)c1ccc(C(F)(F)F)nc1C (stereo not drawn) | 1 | 5 | 0 | -3 | 6 | -2
CSc1nc(N)nc(SCC(=O)Nc2cccc(F)c2)c1C#N | -10 | 13 | 11 | 1 | 24* | -1
COc1cc(/C=C2\SC(=Nc3ccccc3)NC2=O)cc(Cl)c1O | -25 | 32* | 38* | 79* | 50* | -8
O=C(c1cccc(C(F)(F)F)c1)C1CCCN(Cc2cccn2-c2ccccn2)C1 (stereo not drawn) | -36 | 0 | 2 | -14 | 35* | 5
COc1ccccc1-c1nnc(Nc2nc3c(OC)cccc3s2)o1 | 13 | -1 | 1 | -3 | -2 | 18
CCC1(c2ccc(OC)cc2)NC(=O)N(CC(=O)N2CCc3ccccc32)C1=O (stereo not drawn) | -3 | 6 | 11 | 29* | 7 | 23
O=C(N/N=C/c1ccccc1C(=O)O)C(=O)N1CCCCC1 | 14 | -4 | 19* | -6 | -6 | 27
COc1ccc(C(CC(=O)c2ccc(C)cc2)Nc2ccc([N+](=O)[O-])cc2)cc1 (stereo not drawn) | -7 | 14 | 15* | -9 | 9 | 18
CC(=O)Nc1ccc(C(=O)N2CCCC(c3cc(C(=O)NCc4ccc(F)cc4)no3)C2)cc1 (stereo not drawn) | 4 | -5 | 0 | 3 | -11 | 8
COc1ccc(Cl)cc1-c1nc(-c2ccc(NC(=O)c3ccncc3)cc2)no1 | 1 | -2 | 0 | -3 | 0 | 18
O=C(Nc1ccncc1)Nc1cccc(C(F)(F)F)c1 | -3 | 23 | 14 | 8 | 7 | -20
Cn1nc(-c2ccccc2)cc1NC(=O)[C@@H]1O[C@H](CO)[C@H](O)[C@H](O)[C@H]1O | 10 | -9 | 0 | 3 | -16 | 13
CCNC(=S)NC1CC2CCCC(C1)N2CCc1ccccc1 (stereo not drawn) | -27 | -7 | 0 | -8 | 72* | 10
SMILES | M1 PAM | CHO-K1 Ca antag | M1 ag parental | M1 ag | CHRM1 antagonist | M1 PAM parental
O=C(c1ccccn1)N(Cc1ccco1)C1(C(=O)Nc2ccc(Br)cc2)CCCCC1 | 7 | -1 | 1 | -3 | -18 | -2
CCN(CC)c1ccc2c(c1)OC(N)=C(C#N)C2c1cccnc1 (stereo not drawn) | -11 | -10 | 17* | 22* | -4 | 19
O=C(NCC1CCCO1)C(c1ccc(F)cc1)N(C(=O)Cn1nnc(-c2ccc(F)cc2)n1)c1cccc(O)c1 (stereo not drawn) | -9 | 2 | 10 | 0 | 36* | 3
O=C(c1cc(-c2ccncc2)nc2ccc(Cl)cc12)N1CCN(Cc2ccc3c(c2)OCO3)CC1 | -5 | -8 | 6 | -2 | 22 | 9
COc1cccc(NC(=O)C(c2ccccc2)N2CCCCC2)c1 (stereo not drawn) | -23 | -11 | 0 | -6 | 50* | 4
C/C(=N/NC(=O)c1nnn(-c2nonc2N)c1CSc1ccc(C)cc1)c1ccncc1 | 2 | 12 | 1 | -5 | -2 | 8
CCOC(=O)c1c(NC(=O)CSc2n[nH]c(-c3ccco3)n2)sc(C)c1C | 2 | 24* | 0 | -3 | 4 | -7
O=C(CCc1nc2ccccc2c(=O)[nH]1)Nc1nc(-c2cccs2)cs1 | 0 | 9 | 18* | 2 | 4 | 9
Cc1ccc(CN2CCN(Cc3ccc(-n4cccn4)cc3)CC2CCO)cc1 (stereo not drawn) | 9 | -5 | 0 | -14 | -15 | 7
Cc1cccc(C)c1OCc1nnc(SCC(=O)Nc2nccs2)o1 | -17 | -1 | 3 | 0 | 25* | 11
Cc1cc(C)nc(NC(=NCCc2c[nH]c3ccccc23)NC(=O)c2ccco2)n1 | -4 | -3 | 4 | 1 | 29* | 17
CC(=O)Oc1ccccc1Cn1c(C)c(C(=O)NCCC#N)sc1=O | 12 | 3 | 1 | 1 | -15 | 4
CCOC(=O)c1c(C)nc2sc(C(=O)Nc3ccc(OC)cc3)c(N)c2c1-c1ccc(OC)cc1 | -4 | 14 | 0 | -2 | 13 | -6
Cc1cccc2c1N(CCCOc1ccccc1)C(=O)C2=O | 13 | 3 | 0 | 20* | -12 | 6
COc1ccccc1C(CNC(=O)c1ccc(-c2ccccc2Cl)o1)N1CCCC1 (stereo not drawn) | -24 | 4 | 2 | -5 | 84* | -17
Cc1cccc(N2CCN(C(=O)c3[nH]c(C(F)(F)F)nc3-c3ccccc3)CC2)c1C | 2 | -15 | 6 | 3 | -31 | 10
CC(C)Cc1ccc(-c2cc3nc(NCCCn4ccnc4)ccn3n2)cc1 | 6 | 23 | 0 | -2 | -2 | -11
Cc1c(C(=O)NNC(=O)c2ccccc2O)oc2ccccc12 | 0 | 26* | 0 | -1 | -2 | -14
CCOc1cccc(OCCOCCN(C)Cc2ccccc2)c1 | -9 | -4 | 1 | -5 | 31* | 23
O=C(NCCN1CCN(c2cccc(Cl)c2)CC1)Nc1ccccc1 | -7 | -14 | 8 | -3 | 7 | 7
O=C(N1CCOCC1)C12OC3CC(CC(C3)O1)O2 | 1 | 0 | 0 | -3 | 3 | 8
O=C(Nc1cccnc1)c1ccc2nc(-c3ccccc3)c(-c3ccccc3)nc2c1 | 2 | 12 | 17* | -3 | 19 | -2
